We go through nine compounds from PubChem BioAssay.

Test [1] can be described thus: anti-His antibody binders, primary screen, artefact control for SMM control protein annotation, biochemical, small-molecule microarray, 635 nm fluorescence (AID 1128).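 Note: score merges feature fluorescence with signal-to-noise for each printed compound spot.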 To be noted: anti-His Alexa647 antibody binding, higher = more signal.
The subject of test [2] is Human papillomavirus type 1a E7 protein (residues 1-88). In words: HPV1a E7 small-molecule binders, primary screen, biochemical, small-molecule microarray, residues 1-88, 635 nm (AID 1129). As to conditions: small-molecule microarray binding, fluorescence 635 nm; higher = more signal.
The target of test [3] is Focal adhesion kinase 1 (Homo sapiens) (UniProt Q05397). In words: small-molecule microarray binders of FAK, primary screen, biochemical, 635/667 nm fluorescence, BSA, DTT (AID 1130).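 Note: composite of spot emission at 667 nm and signal to noise over triplicate slides.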 To be noted: PTK2 binding, 635 nm fluorescence, higher = more signal.
The subject of test [4] is Fibrinogen (Alexa647-labelled). Kind of test: fibrinogen binders on compound microarrays, profiling panel, artefact control for SMM control-protein annotation, biochemical, small-molecule microarray, 635/667 nm fluorescence (AID 1131).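 Note: z-score merges 667 nm fluorescence with per-spot signal-to-noise over triplicate slides.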 As to conditions: fibrinogen-A647 binding fluorescence, higher = more signal.
In test [5] the target is Follistatin (Homo sapiens) (UniProt P19883). Kind of test: follistatin binders on small-molecule microarrays, primary screen, biochemical, small-molecule microarray, 635/667 nm fluorescence (AID 1132). As to conditions: FST binding, 635 nm fluorescence, higher = more signal.
Test [6] concerns the target Fibroblast growth factor 2 (Homo sapiens) (UniProt P09038). Kind of test: FGF2 binders on small-molecule microarrays, primary screen, biochemical, small-molecule microarray, 635/667 nm fluorescence (AID 1133). To be noted: small-molecule microarray binding, FGF2, fluorescence 635/667; higher = more signal.
Test [7] is described as follows: mitochondrial membrane potential change in A549 cells, profiling panel, cell-based, JC-1 fluorescence, basal, 24 h, 100 nL (AID 1138).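 Note: A549 lung adenocarcinoma cells under basal conditions with no added stimulus; test concentration not given here.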 To be noted: higher = more signal.
In test [8] the test system is Lefty1. Kind of test: Lefty1 binders on small-molecule microarrays, primary screen, biochemical, small-molecule microarray, 635/667 nm fluorescence (AID 1139). As to conditions: small-molecule microarray binding, fluorescence 635/667; higher = more signal.
Test [9] concerns wheat germ agglutinin (Triticum aestivum), Alexa647-labelled. Kind of test: wheat germ agglutinin binders on compound microarrays, profiling panel, artefact control for SMM control-protein annotation, biochemical, small-molecule microarray, 635/667 nm fluorescence (AID 1140).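 Note: score merges 667 nm feature emission with signal to noise over triplicate slides.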 To be noted: WGA-A647 binding, 635 nm fluorescence, higher = more signal.
The target of test [10] is Luciferin 4-monooxygenase (Photinus pyralis) (UniProt P08659). Kind of test: firefly luciferase enzyme inhibitors, primary screen, biochemical, luminescence, purified enzyme, 2006 set (AID 1141).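 Note: cell-free assay with purified firefly luciferase at 100 ng per well in PBS; test concentration not given here.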 As to conditions: SteadyGlo luminescence, 30 min, higher = more signal, called active from +8 up or from −8 down.
In test [11] the test system is Wnt5a (protein binding on small-molecule microarray). In words: Wnt5a binders on small-molecule microarray, primary screen, biophysical, 635/667 nm fluorescence (AID 1142).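 Note: fluorescence read at 667 nm with signal to noise per printed feature.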 To be noted: 635 nm fluorescence, higher = more signal.
Test [12] in a line: cell viability in Huh7 cells, primary screen, cytotoxicity control for HCV replication inhibitor project, CellTiter-Glo luminescence, basal, 48 h (AID 1143).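 Note: Huh7 hepatoma cells carrying a hepatitis C replication reporter with no stimulus; test concentration not given here.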 To be noted: Huh7 HCV replicon, higher = more signal, called active from +8 up or from −8 down. (ATP-based viability assays read luminescence as a measure of living cells.)
Test [13] can be described thus: P. aeruginosa biofilm formation inhibitors, primary screen, PAO1 strain, BacTiter-Glo luminescence, LB-PBS (AID 1144). As to conditions: 12 h, higher = more signal.
Test [14] in a line: CREB reporter modulators without forskolin, primary screen, cell-based, PC12, CRE-LacZ reporter, unstimulated (AID 1145). As to conditions: no forskolin, luminescence, 4.5 h, higher = more signal, called active from +8 up or from −8 down.
A short description of test [15]: CREB reporter modulators under forskolin, primary screen, cell-based, PC12, CRE-LacZ reporter, forskolin-stimulated (AID 1146).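 Note: PC12 cells with 6xCRE LacZ reporter stimulated by forskolin 10 µM; beta-galactosidase reporter signal reflecting CREB driven transcription.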 To be noted: luminescence, 4.5 h, higher = more signal, called active from +8 up or from −8 down.
Test [16] addresses Streptavidin (Streptomyces avidinii) (UniProt P22629). Kind of test: streptavidin binders on small-molecule microarray, primary screen, artefact control for SMM compound annotation, biophysical, 635/667 nm fluorescence (AID 1147).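 Note: signal reflects streptavidin binding to arrayed compounds as a control protein.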 As to conditions: streptavidin binding, higher = more signal.
Test [17] is described as follows: small-molecule binders of probe aInhba, primary screen, biochemical, small-molecule microarray, 635/667 nm fluorescence (AID 1148).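 Note: score merges 667nm spot fluorescence with signal-to-noise for antibody binding to printed compounds.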 As to conditions: higher = more signal.
Test [18] deals with Torsin-1A (Homo sapiens) (UniProt O14656). Kind of test: torsin A binders from cell lysate, primary screen, small-molecule microarray, wild-type, 635/667 nm (AID 1149). To be noted: COS7 hTOR1A-WT lysate, 635 nm fluorescence, higher = more signal.
Test [19] has the same target. Kind of test: small-molecule binders of mutant TOR1A in lysate, primary screen, cell lysate, small-molecule microarray, COS7 lysate, 635/667 nm fluorescence (AID 1150).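 Note: score pools 667 nm emission and signal to noise measuring lysate protein binding.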 To be noted: COS7 hTOR1A mutant lysate, 635 nm fluorescence, higher = more signal.
For test [20], the system named is Sonic hedgehog protein (Shh). Kind of test: small-molecule binders of Shh protein, primary screen, biochemical, small-molecule microarray, 635/667 nm fluorescence (AID 1151).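 Note: Shh protein binding to compounds spotted on small-molecule microarray slides; score combines spot fluorescence intensity with signal-to-noise across triplicate slides.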 To be noted: small-molecule microarray binding, 635 nm fluorescence; higher = more signal.

Calls of active or inactive are those of the source. Unless noted, the rule behind the calls is not given here.

Sequence of Focal adhesion kinase 1 (Homo sapiens) (Q05397 whole entry, looked up): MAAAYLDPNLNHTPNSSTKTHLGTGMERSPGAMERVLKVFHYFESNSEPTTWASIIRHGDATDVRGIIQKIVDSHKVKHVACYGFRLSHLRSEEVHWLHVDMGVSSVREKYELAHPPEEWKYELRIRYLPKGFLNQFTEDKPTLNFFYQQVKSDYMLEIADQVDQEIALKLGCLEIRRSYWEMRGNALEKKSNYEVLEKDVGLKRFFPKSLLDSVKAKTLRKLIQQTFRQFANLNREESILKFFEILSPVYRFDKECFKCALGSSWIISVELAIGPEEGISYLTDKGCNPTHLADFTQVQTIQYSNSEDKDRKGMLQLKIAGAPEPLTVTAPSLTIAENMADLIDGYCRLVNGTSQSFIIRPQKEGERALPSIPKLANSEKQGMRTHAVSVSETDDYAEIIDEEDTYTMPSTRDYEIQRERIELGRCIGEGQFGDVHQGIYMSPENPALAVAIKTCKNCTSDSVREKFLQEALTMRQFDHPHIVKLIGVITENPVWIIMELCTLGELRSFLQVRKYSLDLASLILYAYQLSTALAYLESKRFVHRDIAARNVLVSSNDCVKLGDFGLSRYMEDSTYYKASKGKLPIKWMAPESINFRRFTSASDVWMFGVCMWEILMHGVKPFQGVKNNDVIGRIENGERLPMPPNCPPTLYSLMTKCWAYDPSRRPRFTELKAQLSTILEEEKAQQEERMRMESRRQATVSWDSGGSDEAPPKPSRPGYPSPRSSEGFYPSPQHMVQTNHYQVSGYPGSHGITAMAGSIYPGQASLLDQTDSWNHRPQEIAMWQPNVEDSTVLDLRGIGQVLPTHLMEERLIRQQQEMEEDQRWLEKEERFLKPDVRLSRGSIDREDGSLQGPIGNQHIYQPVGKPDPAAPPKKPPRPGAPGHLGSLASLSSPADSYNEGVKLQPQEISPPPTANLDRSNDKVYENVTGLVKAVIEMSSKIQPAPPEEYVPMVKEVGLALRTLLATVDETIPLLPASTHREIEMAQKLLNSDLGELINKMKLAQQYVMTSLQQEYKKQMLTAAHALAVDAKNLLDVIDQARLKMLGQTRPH
Sequence of Follistatin (Homo sapiens) (P19883 whole entry, looked up): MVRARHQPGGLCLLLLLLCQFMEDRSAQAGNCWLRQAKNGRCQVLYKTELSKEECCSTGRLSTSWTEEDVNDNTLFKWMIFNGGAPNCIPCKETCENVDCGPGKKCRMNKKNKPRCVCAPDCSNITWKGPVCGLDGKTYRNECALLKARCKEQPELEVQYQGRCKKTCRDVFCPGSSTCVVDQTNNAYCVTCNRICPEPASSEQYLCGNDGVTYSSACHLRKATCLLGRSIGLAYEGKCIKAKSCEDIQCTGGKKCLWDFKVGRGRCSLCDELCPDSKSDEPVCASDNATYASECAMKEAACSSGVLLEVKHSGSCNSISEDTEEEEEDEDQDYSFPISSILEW
Sequence of Fibroblast growth factor 2 (Homo sapiens) (P09038 whole entry, looked up): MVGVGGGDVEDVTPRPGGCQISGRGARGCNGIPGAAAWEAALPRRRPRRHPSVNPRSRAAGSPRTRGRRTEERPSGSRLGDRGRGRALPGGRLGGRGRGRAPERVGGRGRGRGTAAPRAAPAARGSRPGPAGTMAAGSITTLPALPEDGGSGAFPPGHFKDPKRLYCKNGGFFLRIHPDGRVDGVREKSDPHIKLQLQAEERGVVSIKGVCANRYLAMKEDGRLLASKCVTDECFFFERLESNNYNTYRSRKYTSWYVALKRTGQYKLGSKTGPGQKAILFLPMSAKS
Sequence of Luciferin 4-monooxygenase (Photinus pyralis) (P08659 whole entry, looked up): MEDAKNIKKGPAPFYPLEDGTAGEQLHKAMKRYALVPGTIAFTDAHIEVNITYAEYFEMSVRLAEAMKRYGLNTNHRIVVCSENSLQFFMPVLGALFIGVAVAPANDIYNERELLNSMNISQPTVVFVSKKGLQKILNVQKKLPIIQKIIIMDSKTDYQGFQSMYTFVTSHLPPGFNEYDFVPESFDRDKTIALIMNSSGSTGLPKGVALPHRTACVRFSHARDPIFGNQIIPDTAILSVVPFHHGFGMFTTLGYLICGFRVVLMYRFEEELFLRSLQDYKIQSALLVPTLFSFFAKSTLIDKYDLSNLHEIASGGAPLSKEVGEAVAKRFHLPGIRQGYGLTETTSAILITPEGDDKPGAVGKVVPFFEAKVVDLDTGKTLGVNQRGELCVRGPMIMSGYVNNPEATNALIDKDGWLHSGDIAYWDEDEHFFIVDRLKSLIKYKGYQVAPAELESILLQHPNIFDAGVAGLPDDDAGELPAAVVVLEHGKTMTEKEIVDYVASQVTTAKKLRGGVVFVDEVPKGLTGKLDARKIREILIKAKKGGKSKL
Sequence of Torsin-1A (Homo sapiens) (O14656 whole entry, looked up): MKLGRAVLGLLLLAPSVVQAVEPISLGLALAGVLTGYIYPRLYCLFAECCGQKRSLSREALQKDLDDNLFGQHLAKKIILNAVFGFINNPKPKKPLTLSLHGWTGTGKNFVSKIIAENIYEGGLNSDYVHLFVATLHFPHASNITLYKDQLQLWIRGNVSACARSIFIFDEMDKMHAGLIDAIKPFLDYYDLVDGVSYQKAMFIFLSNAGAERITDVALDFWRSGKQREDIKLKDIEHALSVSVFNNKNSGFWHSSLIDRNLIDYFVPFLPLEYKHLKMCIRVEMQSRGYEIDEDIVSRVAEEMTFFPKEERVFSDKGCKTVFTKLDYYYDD
Sequence of Streptavidin (Streptomyces avidinii) (P22629 whole entry, looked up): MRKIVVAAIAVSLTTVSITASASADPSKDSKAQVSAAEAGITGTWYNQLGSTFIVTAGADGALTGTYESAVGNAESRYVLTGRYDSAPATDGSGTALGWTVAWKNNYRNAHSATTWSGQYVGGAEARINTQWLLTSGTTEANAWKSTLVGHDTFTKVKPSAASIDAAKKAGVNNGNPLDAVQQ

For the compound `COC(=O)[C@H](C)NC(=O)CCC1CC(OC(=O)NCCc2ccc(F)cc2)CC2(CCCC(COC(=O)NCc3cccc(C(F)(F)F)c3)O2)O1` (stereo not given in full), the composite z-score was 0.158 in test [1]; 0.637 in test [2]; 0.145 in test [3]; 0.563 in test [4]; 1.19 in test [5]; 0.617 in [6]. For the same compound, the composite z-score was 1.43 in test [8]; 0.0337 in [9]; 0.116 in [11]; 0.213 in test [16]; -0.242 in test [17]; 0.818 in [18]. For the same compound, the composite z-score in test [19] was found to be 0.0548; in test [20], 1.09. The z-score in test [7] is -0.0843; in test [10], 0.0641 (inactive); in test [12], -0.382 (inactive); in test [13] it was 0.198 (inactive); in test [14] it was 0.0178 (inactive); in test [15] it was 0.144 (inactive).
Take `C#CCCCON=C1C[C@@H](O)[C@@H](O)[C@@H]2[C@@H]3C(=O)N(c4ccc(F)cc4F)C(=O)[C@@H]3CC[C@H]12`: the composite z-score in [1] stood at 0.968; in [2], 1.02; in test [3], 0.208; in test [4], 0.894; in test [5], 0.424; in [6], 0.322. Moreover, the composite z-score is 0.662 in test [8]; 0.0156 in [9]; 0.166 in test [11]; -0.222 in [16]; -0.183 in test [17]; 0.696 in [18]. For the same compound, the composite z-score worked out at 1.31 in [19] and 0.782 in test [20]. In addition, the z-score in test [7] was 0.0852; in [10] it was 0.573 (inactive); in test [12] it was -1.71 (inactive); in [13], -0.203 (inactive); in test [14] it was -0.475 (inactive); in test [15], 0.278 (inactive).
Consider `O=C1[C@H]2[C@H]3[C@H](O)[C@H](O)CC(=NOC[C@@H](O)COCc4ccco4)[C@@H]3CC[C@H]2C(=O)N1C[C@@H]1CCCO1`, for which the composite z-score in test [1] was 0.142; in test [2], -0.12; in [3], -0.288; in [4], -0.652; in [5] it was 0.907; in [6], 1.34. Moreover, the composite z-score is 1.17 in [8]; -0.559 in test [9]; 0.149 in test [11]; -0.0625 in test [16]; -0.263 in test [17]; 3.22 in test [18]. The composite z-score is 3.3 in [19] and 1.59 in [20]. In addition, the z-score in test [7] was -0.00687; in [10], 0.31 (inactive); in test [12], 0.0304 (inactive); in test [13] it was 0.835 (inactive); in test [14], -0.207 (inactive); in test [15], -0.0793 (inactive).
For `C[C@@H]1NC(=O)[C@@H](C)COC(=O)[C@H](C)NC(=O)[C@@H](C)COC1=O`, the composite z-score is 1.08 in test [1]; 0.922 in test [2]; 0.0556 in test [3]; -0.0769 in [4]; 0.172 in test [5]; 1.21 in [6]. In addition, the composite z-score is 0.389 in test [8]; -0.137 in test [9]; 0.192 in test [11]; -0.335 in test [16]; -0.0791 in [17]; 0.179 in test [18]. For the same compound, the composite z-score was -0.231 in test [19] and 0.234 in test [20]. The z-score is -0.323 in [7]; 0.254 (inactive) in test [10]; -3.21 (inactive) in test [12]; -0.906 (inactive) in test [13]; 0.427 (inactive) in test [14]; -0.105 (inactive) in test [15].
On to `CCOC(=O)NN=C1C[C@@H](O)[C@@H](O)[C@@H]2[C@@H]3C(=O)N(Cc4ccccc4)C(=O)[C@@H]3CC[C@H]12`, for which the composite z-score is 0.347 in test [1]; -0.143 in [2]; 0.0254 in test [3]; 0.706 in [4]; 0.0086 in test [5]; -0.227 in [6]. For the same compound, the composite z-score was 0.3 in [8]; 0.0439 in [9]; -0.0307 in [11]; 1.09 in [16]; -0.214 in test [17]; 0.0722 in test [18]. In addition, the composite z-score is 1.36 in [19] and -0.171 in test [20]. The z-score in [7] is -0.39; in test [10], 0.746 (inactive); in test [12] it was -0.239 (inactive); in [13] it was -0.704 (inactive); in test [14] it was -0.837 (inactive); in [15] it was -0.175 (inactive).
On to `CO[C@H]1COC(=O)[C@@H](Cc2ccccc2)NC(=O)[C@@H](C)COC(=O)CCC[C@@H]1C`, for which the composite z-score in [1] is 4.12; in test [2], -0.666; in [3], 0.0469; in [4], -0.179; in [5] it was 0.2; in [6], 0.241. Also, the composite z-score was 0.534 in [8]; -0.29 in test [9]; 0.0124 in test [11]; -0.343 in test [16]; -0.285 in test [17]; 0.656 in test [18]. Besides, the composite z-score was 0.187 in test [19] and 0.787 in [20]. For the same compound, the z-score in test [7] was -0.946; in test [10], 0.643 (inactive); in test [12] it was -0.382 (inactive); in test [13] it was -0.0381 (inactive); in test [14], -1.21 (inactive); in test [15] it was -0.596 (inactive).
For `O=C1[C@H]2[C@H]3[C@H](O)[C@H](O)CC(=NOCc4ccccc4)[C@@H]3CC[C@H]2C(=O)N1Cc1ccc2c(c1)OCO2`, the composite z-score was 0.0116 in [1]; 0.316 in test [2]; 0.928 in test [3]; 0.866 in test [4]; 1.23 in [5]; 0.319 in test [6]. Further, the composite z-score in test [8] is 0.268; in test [9], 0.261; in test [11], 0.0098; in test [16] it was 0.193; in test [17], -0.101; in test [18], 0.537. The composite z-score is -0.0537 in test [19] and 0.643 in [20]. The z-score is -0.368 in test [7]; 0.729 (inactive) in test [10]; 0.445 (inactive) in test [12]; -0.312 (inactive) in test [13]; 0.0664 (inactive) in test [14]; -0.174 (inactive) in [15].
For the compound `CO[C@@H]1COC(=O)[C@H](CCSC)NC(=O)CC=C[C@@H](C)COC(=O)CCC[C@H]1C`, the composite z-score in test [1] was -0.252; in [2], -1.17; in test [3], -0.798; in test [4], -2.26; in test [5] it was 1.44; in [6], 1.97. Further, the composite z-score is 1.84 in test [8]; -0.65 in test [9]; -0.277 in [11]; -1.47 in [16]; -0.255 in [17]; 4.03 in [18]. The composite z-score in test [19] amounted to 4.08; in test [20] it was 2.27. Further, the z-score in [7] was 0.803; in [10], 1.05 (inactive); in test [12], -2.75 (inactive); in test [13] it was -0.88 (inactive); in test [14] it was 0.341 (inactive); in [15], 0.85 (inactive).
As for `COC(=O)CC=C[C@@H](C)[C@@H](C=NOC[C@H]1O[C@H](c2ccccc2)C=C[C@@H]1Oc1ccc(OC)cc1)NS(=O)(=O)c1ccc(C)cc1`, the composite z-score is -1.16 in test [1]; -1.1 in test [2]; -0.217 in test [3]; -0.85 in test [4]; -1.04 in [5]; -0.528 in [6]. In addition, the composite z-score in [8] was -1.11; in test [9], -0.542; in test [11], -0.308; in test [16] it was -0.184; in [17], -0.23; in test [18] it was -1.46. Moreover, the composite z-score in [19] was 0.339; in test [20], -0.863. For the same compound, the z-score in test [7] was -0.173; in test [10] it was 0.847 (inactive); in test [12], -0.588 (inactive); in test [13], -0.00695 (inactive); in test [14], 3.13 (inactive); in [15] it was 0.519 (inactive).
